In the library only some 2.5% were active in any assay of this set; here they are far more common.
MEKK3 PB1 HTS: MEKK3-MEK5 PB1 interaction, increase or decrease; bead-based flow cytometry, Alexa488-MEK5 binding to MEKK3; actives lie on both sides; 0 = blocked by unlabeled MEK5, 100 = vehicle; binding response (% of control), % at 10 µM; 290,000 compounds, 1.4% hits; AID 1529;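 active = binding response more than 3 SD above or below the average of its plate-row segment, actives on both sides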;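 note: Alexa488 bead fluorescence after subtracting the streptavidin-only scavenger bead signal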
MEKK2 mut-MEK5: signal of MEK5 binding to mutant human MEKK2 PB1 domain. AID 1530. 290,000 compounds, 0.35% hits. bead flow cytometry, Alexa488-MEK5 binding to MEKK2 mutant. percent response, % at 10 µM; in the data active = percent response above about 24%, passing the limit was not always enough
GRK2 aptamer HTS: inhibitors of human GRK2 displacing RNA aptamer. bead flow cytometry, FAM-aptamer displacement from GRK2. 330,000 compounds, 0.59% hits. P25098. inhibition of aptamer binding, % at 10 µM;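 active = inhibition of aptamer binding above 40%, roughly 3 SD of noise, on plates passing a quality check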;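 note: median bead fluorescence of bound FAM aptamer so fluorescent compounds give negative values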
Target sequence (P25098 whole entry, looked up): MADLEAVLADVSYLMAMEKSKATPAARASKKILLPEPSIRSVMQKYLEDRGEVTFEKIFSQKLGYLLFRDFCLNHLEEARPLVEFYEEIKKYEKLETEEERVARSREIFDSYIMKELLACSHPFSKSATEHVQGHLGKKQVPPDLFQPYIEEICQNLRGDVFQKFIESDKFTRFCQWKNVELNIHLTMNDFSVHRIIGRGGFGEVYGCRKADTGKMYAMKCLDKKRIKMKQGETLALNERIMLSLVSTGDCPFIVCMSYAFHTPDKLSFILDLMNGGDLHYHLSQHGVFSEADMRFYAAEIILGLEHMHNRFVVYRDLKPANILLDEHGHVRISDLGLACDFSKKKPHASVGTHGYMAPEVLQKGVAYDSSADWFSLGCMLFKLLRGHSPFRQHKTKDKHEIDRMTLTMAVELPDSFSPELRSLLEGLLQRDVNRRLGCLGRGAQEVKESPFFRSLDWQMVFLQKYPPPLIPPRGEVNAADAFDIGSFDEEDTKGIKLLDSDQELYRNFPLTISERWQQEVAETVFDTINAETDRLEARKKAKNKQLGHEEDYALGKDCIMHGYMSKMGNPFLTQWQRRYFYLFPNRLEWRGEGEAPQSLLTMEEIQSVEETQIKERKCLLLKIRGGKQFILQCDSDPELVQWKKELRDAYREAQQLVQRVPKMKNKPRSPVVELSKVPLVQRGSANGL
MEKK2wt PB1 HTS: raises or lowers MEK5 binding to wildtype human MEKK2 PB1 domain. 290,000 compounds, 1.1% hits. bead flow cytometry, Alexa488-MEK5 binding to MEKK2 WT; actives lie on both sides. binding response (% of control), % at 10 µM. Q9Y2U5. AID 1531; in the data active = binding response below about 67% or above about 130%
GRK2 inh confirm: confirmation of human GRK2 inhibitors displacing RNA aptamer. shares compounds with GRK2 aptamer HTS. aptamer displacement, % at 10 µM. 2,000 compounds, 4% hits. AID 504451. bead-bound GRK2, FAM-aptamer displacement, flow cytometry;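 active = aptamer displacement above 40%, near three times the noise of non-fluorescent compounds, on plates passing quality checks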;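 note: negative values mostly reflect intrinsic compound fluorescence rather than true enhancement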
Aptamer quench SP: aptamer fluorescence quenching in GRK2 counter-screen; AID 504580; 2,000 tested, under 10 active; Carboxyfluorescein RNA aptamer on beads, flow cytometry quenching; hits give low values; shares compounds with GRK2 aptamer HTS; fluorescence response (% of DMSO), % at 10 µM;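 active = compounds that quench the bead-bound fluorescent RNA probe, cutting fluorescence to under half of the solvent control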;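 note: counterscreen run without GRK2 so only probe quenching by compound is measured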
Each line names hits and unclear results; the compound was inactive in the other large screens (follow-up assays come after a bar, where shown).

CCCCn1c(O)c(C=NCc2ccc3c(c2)OCO3)c(=O)[nH]c1=O	GRK2 aptamer HTS 94 | GRK2 inh confirm inactive | Aptamer quench SP inactive
C[C@]12CCC3C(CCC4=C/C(=N/OCC(=O)NC(CCC(N)=O)C(=O)O)CC[C@@]43C)C1CCC2O (stereo partly drawn)	none | GRK2 inh confirm inactive | Aptamer quench SP inactive
COC(=O)C1=C(c2ccc(-c3ccccc3)c(F)c2)C[C@@H]2CC[C@H]1N2C(=O)NC1CCCCC1	none (no result: MEKK3 PB1 HTS, MEKK2 mut-MEK5, MEKK2wt PB1 HTS)
CCCCn1c(O)c(C(C)=NCc2ccc3c(c2)OCO3)c(=O)[nH]c1=O	none
CCN1/C(=C\C=C\C2=[N+](CC)c3ccccc3C2(C)C)C(C)(C)c2ccccc21	GRK2 aptamer HTS 70 (no result: MEKK3 PB1 HTS, MEKK2 mut-MEK5, MEKK2wt PB1 HTS) | GRK2 inh confirm inactive | Aptamer quench SP inactive
Cc1ccc2c(c1)cc1c(=O)n(CC(=O)N3CCC4(CC3)OCCO4)nc(C)n12	none
O=c1[nH]c(=O)n(Cc2ccco2)c(O)c1C=NCc1ccc2c(c1)OCO2	none | GRK2 inh confirm inactive | Aptamer quench SP inactive
CN1CCN(C(=O)COc2ccc(S(=O)(=O)N(C)Cc3ccccc3)cc2)CC1	GRK2 aptamer HTS 54 | GRK2 inh confirm inactive | Aptamer quench SP inactive
CC(C)N1C(=O)/C(=C/C=C/c2ccco2)C(=O)N(Cc2ccco2)C1=O	none | GRK2 inh confirm inactive | Aptamer quench SP inactive
COc1ccc(/C=C2/C(=O)N(Cc3ccco3)C(=O)N(C(C)C)C2=O)cc1	none
NC1=NC(=O)C(c2ccccc2)O1 (stereo not drawn)	none (no result: GRK2 aptamer HTS)
C[N+](C)(C)CCOC(=O)CBr	none (no result: MEKK3 PB1 HTS, MEKK2 mut-MEK5, MEKK2wt PB1 HTS) | GRK2 inh confirm inactive | Aptamer quench SP inactive
CCC(=Nc1ccc2c(c1)CCC2)c1c(O)n(C2CCCCC2)c(=O)[nH]c1=O	GRK2 aptamer HTS 100 | GRK2 inh confirm inactive | Aptamer quench SP inactive

Screening results (PubChem BioAssay)
